A549 tox = kills or reduces viability of A549 cells in Nrf2 counter-screen; A549 ARE-Fluc cells, CellTiter-Fluor viability, 18-24 h; Potency, µM (titrated, usually from 46 µM), for inactives: at the top dose activity change, negative = cytotoxicity, most hits filed as inhibitors; hit rate 0.16% among 390,000; further: potency means the concentration at half of the fitted maximal effect; on the % scale 0 is the no-effect control and ±100 the full control effect
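A549 ARE-Fluc cells in 5% FBS OPTI-MEM, 5000 cells/well, rested 2 h then exposed to compounds in concentration-response for 18-24 h at 37 °C. Viability by CellTiter-Fluor fluorescence (Ex 405/Em 525) after 30 min; luciferase luminescence (BugLite, 15 min, RT) read afterwards.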
Nrf2 ARE act = Nrf2 pathway activation; Potency, µM (doses to about 46.1 µM), for the others: at the highest dose activation, actives largely listed as activators; AID 624171; AREc32 ARE-luciferase reporter (MCF7-derived line), luminescence, 24 h; hit rate 0.31% among 410,000; further: potency means the concentration at half of the fitted maximal effect; % of control where 0% means no effect; nearly all actives have a fitted effect of over 65% in size
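AREc32 cells carrying an ARE-driven firefly luciferase reporter were seeded at 1000 cells/well in OPTI-MEM with 5% FBS, then exposed to compound for 24 hr at 37 deg C. Luminescence was read with Steady-Glo after 30 min at RT.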
IL-2 act = IL-2 activation. IL-2 activation reporter assay, cell-based qHTS; stimulated with anti-CD3/CD4/CD28 beads; in transgenic mouse T cells. activation, % (series mostly up to about 46 µM). hit rate 0.065% among 360,000. AID 652025; in the data active means activation above about 50%; inconclusive means mostly about 30% to 49%; further: 0% is about no effect
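Unstimulated transgenic mouse T cells, 750 per well, received compound and, after 60 minutes, anti-CD3/anti-CD4 bead plus anti-CD28 stimulation. EGFP and DsRed were quantified after 18 hours.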
Nrf2 block = inhibitors of Nrf2 signaling; A549 ARE-Fluc reporter, luciferase luminescence, 18-24 h; Potency, µM (titrated, usually from 46 µM), for the others: at the top dose activity change, negative = inhibition, hits mostly inhibitors; hit rate 2.1% among 360,000; further: potency means the concentration at half of the fitted maximal effect; on the % scale 0 is the no-effect control and ±100 the full control effect; nearly all actives have a fitted effect of over 60% in size
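A549 ARE_Fluc cells, 5000/well, 5% FBS OPTI-MEM; compounds in dose-response, 18-24 h at 37 °C/5% CO2; CellTiter-Fluor viability read (Ex 405/Em 525), then BugLite luciferase luminescence = Nrf2 activity.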
An asterisk follows results filed as active; u = inconclusive; x = not tested or not shown. Rows were chosen to be rich in hits. Some 2.3% of all compounds tested hit in one or more screens of this group. Unless noted, the call rests on the fitted dose curve; in most records, active means well fitted curve in the direction sought with a large enough effect; inconclusive means small, poorly fitted or top-dose-only effect, or another doubt; inactive means no such curve, though single readings can be large; an effect the other way counts as inactive or inconclusive.

SMILES	A549 tox	Nrf2 ARE act	IL-2 act	Nrf2 block
CCCCc1c(C)nc2c(-c3ccc(OC)cc3)c(C)[nH]n2c1=O	-15.7%	1.6%	x	20.6µM*
CCC/C=C1/CCCOC(C(=O)NCCOC)(C(F)(F)F)C1 (configuration not stated)	0.8%	x	x	-5.2%
CCN(CC)c1ccc(NC(=O)Nc2cccc(C(C)=O)c2)cc1	-1.3%	5.0%	-4.2	14.6µM*
c1ccc(-c2nc(NC3CCCC3)c3ccccc3n2)cc1	u	24.8%	-0.3	23.1µM*
O=[N+]([O-])c1ccc2cn(-c3ccccc3)nc2c1	12.0%	u	-0.7	u
O=C(CCl)N1N=C(c2cccs2)CC1c1ccco1 (configuration not stated)	-14.5%	14.3%	-0.6	u
CC1=C(c2ccc(C(C)C)cc2)S(=O)(=O)NC1=NCc1ccc(OC(C)C)cc1	4.9%	-0.9%	x	-1.3%
CSc1cccc(NC(=O)CN2C(=O)COc3ccc(Cl)cc32)c1	0.8%	4.1%	x	16.4µM*
Cn1c(/C(C#N)=C/c2ccccc2Br)nc2ccccc21	u	8.91µM*	x	u
Cc1ccc(S(=O)(=O)NC(N)=NCCC[C@@H](N)C(=O)Nc2cc(C(F)(F)F)ccc2Cl)cc1	-27.4%	x	x	u
CCOCCOC(=O)c1[nH]c2c(c1C)C(=O)CC(c1ccc(OC)c(OC)c1)C2 (configuration not stated)	-1.1%	1.6%	-1.0	20.6µM*
CC(C)CC(=O)NC(NC(=S)Nc1cccc2cccnc12)C(Cl)(Cl)Cl (configuration not stated)	-20.7%	7.5%	0.5	20.6µM*
CCOc1cc(C2NN=C(c3ccccc3)S2)ccc1OCc1ccc(F)cc1 (configuration not stated)	-2.4%	11.2µM*	-2.6	u
C=CCNC(=O)C(C#N)c1nc2ccccc2nc1N1CCN(Cc2ccccc2)CC1 (configuration not stated)	7.9%	0.1%	66.5*	0.9%
CC1CCc2nc3ncn(Cc4ccc(Cl)cc4)c(=O)c3cc2C1 (configuration not stated)	-2.8%	3.9%	x	x
CCN(CC)C(=O)C1CCN(S(=O)(=O)c2ccc3oc4ccccc4c3c2)CC1	-3.8%	0.4%	-2.4	20.6µM*
Cc1ccc(C(=O)NNC(=S)NC(=O)c2ccc(Cl)cc2)cc1	u	-0.8%	-3.4	16.4µM*
O=C(O)CNC(=O)c1ccccc1NC(=O)c1ccco1	2.0%	0.9%	-1.0	19.3%
COc1ccccc1C(=O)Nc1ccc(S(=O)(=O)N2CCOCC2)cc1	-1.4%	3.5%	-1.5	x
Cc1ccc(S(=O)(=O)CCSc2n[nH]c(=O)n2-c2ccccc2)cc1	-4.4%	u	-0.4	u
O=[N+]([O-])c1cccc(-c2csc(N/N=C/c3cccc(O)c3)n2)c1	u	24.5%	3.2	18.4µM*
CCN(CC(=O)Nc1c(F)cccc1F)C(=O)c1ccc(N2CCCCC2)c([N+](=O)[O-])c1	-12.5%	0.1%	-4.1	16.4µM*
O=C(CCCSc1ccccc1)Nc1nc(-c2ccco2)c(-c2ccco2)s1	-18.1%	12.7%	-0.8	-17.1%
O=C(C1CCC1)N1CCc2cc(S(=O)(=O)Nc3ccc4c(c3)OCO4)ccc21	-7.7%	0.4%	-2.6	10µM*
O=C(NCC(c1cccnc1)N1CCN(c2ccccc2F)CC1)c1cccc(Cl)c1 (configuration not stated)	-17.3%	4.0%	1.9	20.6µM*
SMILES	A549 tox	Nrf2 ARE act	IL-2 act	Nrf2 block
Cc1cccnc1CCNC(=O)c1ccc(OC2CCN(Cc3ccccn3)CC2)cc1	-9.0%	-0.6%	-3.6	18.2%
COCCNc1c2c(nc3ccccc13)CCC2	0.7%	-0.6%	0.7	2.9%
Cn1c(=O)n(C)c2cc(NS(=O)(=O)c3ccc(Br)cc3)c(NCc3ccccc3)cc21	2.8%	25.2%	x	-5.3%
CC(=O)OCC(NC(=O)C(Cc1ccccc1)NC(=O)OC(C)(C)C)C1OC(n2cc(C)c(=O)[nH]c2=O)C(OC(C)=O)C1OC(C)=O (configuration not stated)	1.3%	x	x	0.8%
CCCn1c(CC)nc([N+](=O)[O-])c1S(=O)(=O)c1ccccc1	u	-2.6%	-2.8	20.6µM*
COc1ccccc1CNC(=O)Cn1c(=O)oc2cc(S(=O)(=O)N3CCC(C)CC3)ccc21	-6.4%	0.4%	x	u
COc1cc(CNCc2ccc(OC)c(OC)c2OC)cc(OC)c1	-4.1%	0.3%	-1.0	9.2µM*
Cc1sc(-n2c(C)cc(/C=C3\SC(=S)NC3=O)c2C)c(C#N)c1C	20.6µM*	8.8%	1.0	u
Cc1sc2ncnc(N3CCC(C(=O)NNC(=O)c4ccccc4Cl)CC3)c2c1C	-5.9%	-1.1%	-4.2	16.4µM*
CCCCC(=O)N1C/C=C\C(c2ccc(OC)cc2)N(Cc2ccc(F)cc2)C(=O)C1C (configuration not stated)	-13.9%	x	x	-1.4%
Cn1cc(S(=O)(=O)c2ccc(Cl)cc2)c(=O)c2cc(F)c(N3CCOCC3)cc21	-2.0%	-0.8%	x	-29.0%
COc1cc(CC(=O)Nc2nc(C)cs2)cc(OC)c1OC	-1.9%	0.0%	-1.0	u
Cn1c(=O)n(C)c2cc(NS(=O)(=O)c3ccc(C(C)(C)C)cc3)ccc21	-6.3%	4.4%	-1.7	10.3µM*
CCc1nc(N)c(C#N)c(-c2ccco2)c1C	-1.9%	2.51µM*	1.5	-10.2%
COc1ccc(CCn2c(=N)c(S(=O)(=O)c3ccc(C)cc3)cc3c(=O)n4ccccc4nc32)cc1	-4.6%	0.5%	60.7*	u
Cc1ccc(-c2cc(C(=O)N3CCN(S(=O)(=O)c4ccc(Br)s4)CC3)[nH]n2)c(C)c1	-3.2%	-0.7%	x	-23.8%
CC1Cc2ccccc2N1C(=O)CSc1nc2ccc(NC(=O)COc3ccccc3)cc2s1 (configuration not stated)	0.5%	0.2%	x	u
Cc1ccc(-c2nc(Nc3cccc(O)c3)c3ccccc3n2)cc1	7.5%	6.1%	1.4	2.0%
CCN(C(=O)C1CCN(c2nc(-c3ccc(OC)cc3)no2)CC1)c1ccc(OC)cc1	-9.2%	0.8%	-2.5	13µM*
COc1cccc(-c2csc(N3CCN(C(=O)Nc4ccc(Cl)cc4)CC3)n2)c1	u	-0.6%	-3.8	14.6µM*
CCOC(=O)c1ccc(NC(=O)C2CCN(C(=O)c3ccc(OC)c(OC)c3)CC2)cc1	-11.7%	6.7%	-0.5	23.1µM*
COc1ccc(-c2nn3c(-c4cc(-c5ccccc5)n[nH]4)nnc3s2)cc1	-15.8%	x	x	23.1µM*
O=C(Nc1ccc2nc(SCC(=O)N3CCOCC3)sc2c1)c1cccc(Br)c1	-19.9%	-1.6%	x	u
Cc1ccc(C(=O)N2CCN(c3ccc(F)cc3)CC2)cc1S(=O)(=O)N1CCCCC1	-10.3%	-1.2%	-2.6	11.6µM*
Cc1ccc(/C=C2\SC(=S)N(CCCC(=O)NNC(=O)c3ccccc3O)C2=O)cc1	-3.3%	-2.6%	0.1	10.3µM*
Cc1nc2ccccc2n1Cc1ccccc1	1.1%	-0.2%	-0.4	20.6µM*
COc1cccc(C(=O)Nc2ccc(C(=O)c3ccccc3)cc2)c1	-7.4%	7.1%	-0.3	u
CN(Cc1ccc(OC(F)F)cc1)C(=O)C1CCN(S(=O)(=O)c2ccc3c(c2)OCCO3)CC1	-1.8%	3.8%	-0.9	23.1µM*
Cc1nn(CC(=O)N2CCOCC2)c(=O)c2c1sc1ccccc12	-3.2%	-0.5%	-1.3	10.4%
